Results taken from PubChem BioAssay (NCI).
This is part of a sample that, as a whole, favours compounds with a hit. Of some 83,000 tested, about 20% had one in any assay.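 Treatment: one concentration, 48 hours, 96-well format. Scoring: percent growth, with anything below 10 considered active.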 Values without a mark were called inactive. Activity calls are given as the source filed them.

How the values were obtained:
Experiment in all cases: NCI-60 one-dose screen, 48 h (100 = growth as untreated, 0 = no growth, -100 = all killed)
HCT-15 colon = conditions: 10 µM unless noted
HT29 colon = conditions: 10 µM unless noted
SNB-75 CNS = conditions: 10 µM unless noted
SNB-19 CNS = conditions: 10 µM unless noted
U251 CNS = conditions: 10 µM unless noted
PC-3 prostate = conditions: 10 µM unless noted
SK-MEL-5 melanoma = conditions: 10 µM unless noted
UACC-62 melanoma = conditions: 10 µM unless noted
LOX IMVI melanoma = conditions: 10 µM unless noted
SK-MEL-28 melanoma = conditions: 10 µM unless noted
SK-MEL-2 melanoma = conditions: 10 µM unless noted
EKVX NSCLC = conditions: 10 µM unless noted
SN12C renal = conditions: 10 µM unless noted
UO-31 renal = conditions: 10 µM unless noted
TK-10 renal = conditions: 10 µM unless noted
ACHN renal = conditions: 10 µM unless noted
CAKI-1 renal = conditions: 10 µM unless noted
A498 renal = conditions: 10 µM
HL-60(TB) leukemia = conditions: 10 µM unless noted
CCRF-CEM leukemia = conditions: 10 µM unless noted

Structure (SMILES)	growth (HCT-15 colon)	growth (HT29 colon)	growth (SNB-75 CNS)	growth (SNB-19 CNS)	growth (U251 CNS)	growth (PC-3 prostate)	growth (SK-MEL-5 melanoma)	growth (UACC-62 melanoma)	growth (LOX IMVI melanoma)	growth (SK-MEL-28 melanoma)	growth (SK-MEL-2 melanoma)	growth (EKVX NSCLC)	growth (SN12C renal)	growth (UO-31 renal)	growth (TK-10 renal)	growth (ACHN renal)	growth (CAKI-1 renal)	growth (A498 renal)	growth (HL-60(TB) leukemia)	growth (CCRF-CEM leukemia)
O=P1(NCCCl)OCCCN1CCCl (centres undefined)	98.9%	103%	115%	111%	117%	93.7%	112%	107%	99.8%	116%	99.6%	105%	101%	87.5%	97.7%	98.8%	99%	108%	100%	99.1%
COC1CC2c3ccccc3C1C(C)=[N+]2C (centres undefined)	101%	96.6%	71.7%	100%	99.1%	84.8%	106%	91.8%	94.7%	145%	91.8%	97.4%	94.1%	94%	98.8%	99.3%	69.3%	80.8%	113%	76.7%
c1cnc2[nH]cc(-c3csc(-c4cn(CCCCN5CCOCC5)c5ccccc45)n3)c2c1	5.17% (active)	-44.6% (active)	35.4%	57.5%	20%	25.9%	51.2%	68.9%	20.8%	-71.1% (active)	87.8%	64%	67%	25.4%	64.4%	32.4%	44.3%	56.8%	-58.2% (active)	10.1%
C[S+]1C=Cc2ccccc2C1c1ccc(Cl)cc1 (centres undefined)	96.8%	84.9%	-70.7% (active)	110%	67%	73.5%	99.3%	95.8%	91.1%	103%	92.7%	90.6%	96%	75.6%	101%	99.3%	72.7%	96%	91.3%	73.7%
CCCCCCCCOC(=O)CCN1CC1	101%	111%	110%	112%	95.6%	104%	105%	109%	96.9%	113%	119%	99%	106%	92.8%	127%	103%	98.4%	84.2%	149%	110%
COc1cccc2c1c(C(=O)C(=O)Nc1ccn[nH]1)cn2Cc1ccc(F)cc1	106%	105%	90.1%	107%	103%	98.3%	106%	92.1%	103%	110%	93.8%	119%	100%	89%	51.7%	101%	46.7%	-72.9% (active)	115%	93.2%
COc1ccc(Nc2ccnc3cc(Cl)ccc23)cc1CN(CCCl)CCCl	-12.1% (active)	1.34% (active)	-10.8% (active)	-0.124% (active)	-11% (active)	-4.22% (active)	-88.4% (active)	-87% (active)	-51.6% (active)	-38.3% (active)	-46.7% (active)	-15.3% (active)	2.25% (active)	-42.2% (active)	-37.5% (active)	-33.7% (active)	-63.9% (active)	-47.5% (active)	-22.3% (active)	-6.67% (active)
c1ccc(CSC(c2ccccc2)c2ccccc2)cc1	106%	84.1%	119%	104%	102%	104%	112%	103%	100%	143%	114%	117%	101%	92.2%	123%	103%	96.7%	123%	68.5%	117%
CCCCCN(CCCCC)CC(O)c1cc(Cl)ccc1OC (centres undefined)	31.3%	11.8%	84.8%	56.7%	38.3%	24.5%	37.7%	62.3%	14.5%	51.7%	32.8%	52.4%	52.7%	25.2%	73.1%	43.9%	28.7%	37.4%	55.4%	
COC(C(=O)[C@@H](O)[C@@H](C)O)[C@@H]1Cc2cc3cc(O[C@H]4C[C@@H](O[C@H]5C[C@@H](O)[C@H](O)C(C)O5)[C@H](O)C(C)O4)c(C)c(O)c3c(O)c2C(=O)[C@H]1O[C@H]1C[C@@H](O[C@H]2C[C@@H](O[C@H]3C[C@@H](O)[C@@H](O)C(C)O3)[C@@H](O)C(C)O2)[C@H](O)C(C)O1 (some centres undefined)	47.7%	-11.9% (active)	-31.8% (active)	11.7%	1.11% (active)	21.6%	-49.2% (active)	-52.2% (active)	-10.6% (active)	-9.88% (active)	-61.3% (active)	24.4%	7.47% (active)	-3.24% (active)	12.1%	0.535% (active)	12.6%	-39.9% (active)	30.5%	29.4%
CC(CC1CCCCC1)NCc1ccccc1 (centres undefined)	94.4%	93.2%	100%	100%	106%	88.6%	99.1%	93.3%	83.7%	103%	102%	99.1%	94%	66.2%	94.2%	96.1%	99.9%	89.5%	111%	100%
C[CH2][Sn]([Cl])([Cl])[CH2]C.Oc1ccccc1C=NCCN=Cc1ccccc1O	104%	108%	121%	106%	93.5%	89.8%	99.5%	93.8%	72.2%	124%	116%	96.9%	101%	72.8%	117%	97.5%	86.5%	103%	113%	92.5%
CC[C@H](C)[C@H](NC(=O)[C@H]1CCCCN1C)C(=O)N(C)[C@H](C[C@@H](OC(C)=O)c1cccc(C(=O)N[C@@H](Cc2ccccc2)C[C@H](C)C(=O)O)n1)C(C)C	9.38% (active)	-13.2% (active)	8.07% (active)	26.9%	13.6%	25.4%	-24.5% (active)	40.4%	15.3%	69.3%	36.3%	59.6%	28.1%	44.7%	29%	32.3%	13.7%	-2.46% (active)	-40% (active)	16.8%
CC1=C(CNO)C2=C(C)C3(CC3)[C@@](C)(O)C(=O)C2=C1	12.1%	41.4%	-58.8% (active)	4.3% (active)	-13.6% (active)	5.59% (active)	-67.4% (active)	28.7%	52.8%	50.2%	-44.4% (active)	9.85% (active)	18.7%	-57.7% (active)	-0.334% (active)	-48.3% (active)	-9.31% (active)	-70.9% (active)	8.14% (active)	73.9%
O=C1NC(=O)C(=Cc2cn(C(=O)c3ccccc3)c3ccccc23)C(=O)N1	101%	97%	73.1%	97.6%	102%	79.4%	92.3%	85.9%	90.8%	111%	96.5%	97.5%	91.9%	64.2%	138%	93.5%	92.8%	115%	108%	104%
COc1ccc(/C=C\c2cc(OC)c(OC)c(OC)c2)cc1NC(=O)/C=C/c1cc(OC)c(OC)c(OC)c1	46.5%	34.2%	30.6%	61.8%	57%	36%	1.74% (active)	31.4%	46.3%	44%	47%	61.6%	71.6%	31.9%	82%	53.9%	31.5%	-3.68% (active)	15.7%	39.2%
